26 compounds from PubChem BioAssay AID449762 (Southern Research Specialized Biocontainment Screening …, 2010) can be followed below.

Screen size: about 330,000 compounds; about 1,900 (0.58%) were called active. Not shown: some 4% with an inconclusive outcome. Rule as the data show it: inconclusive = inhibition above about 70% without an active follow-up result; inactive = below that. Only a sample is shown. Measured potencies and affinities stand elsewhere.

The assay is described as follows: M. tuberculosis growth inhibition, HTS (AID 449762).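 Also: bacterial growth assessed after seven days of incubation.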 As to conditions: M. tuberculosis H37Rv growth inhibition, 7H9 media; at 25 µM; active compounds read high.
Turning to `CCOc1ccc(S(=O)(=O)NCCC(=O)N2CCC(Cc3ccccc3)CC2)cc1`, the inhibition is 44.3% (inactive).

Take `CCN(CC)S(=O)(=O)c1ccc(N2CCN(CCO)CC2)nc1`: the inhibition is -5.66% (inactive).

As for `Cc1nc2ccc(NC(=O)c3ccc([N+](=O)[O-])cc3)cc2s1`, the inhibition was 3.43% (inactive).

On to `Cc1nc2ccc(NC(=O)c3cc([N+](=O)[O-])cc([N+](=O)[O-])c3Cl)cc2s1`, for which the inhibition was 38.8% (inactive).

As to `COc1ccc(S(=O)(=O)N2CCN(CC(=O)Nc3ccccc3Cl)CC2)cc1`, the inhibition was -4.47% (inactive).

Turning to `CN(C)C1(CNC(=O)Nc2ccccc2)CCCCC1`, the inhibition was 3.43% (inactive).

For the compound `CN(C)C1(CNC(=O)c2ccc(NS(=O)(=O)c3ccc(Cl)c(Cl)c3)cc2)CCCCC1`, the inhibition was -3.67% (inactive).

On to `CCc1cc2c(=O)n(CC(=O)NCCc3ccc(OC)c(OC)c3)cnc2s1`, for which the inhibition is -7.38% (inactive).

In the case of `CCN(CC)C(=O)CN(c1cccc(Br)c1)S(C)(=O)=O`, the inhibition is -7.74% (inactive).

As to `COC(C/C=C/[C@H](O)[C@@H](C)OCc1ccccc1)OC`, the inhibition is -3.21% (inactive).

`O=C(C1=C[C@H](c2csc3ccccc23)C[C@H](OCCCCO)O1)N1CCN(Cc2ccc3c(c2)OCO3)CC1`: the inhibition is 59.9% (inactive).

Turning to `O=C(C1=C[C@H](c2csc3ccccc23)C[C@H](OCc2ccc(CO)cc2)O1)N1CCN(Cc2ccc3c(c2)OCO3)CC1`, the inhibition is 21.8% (inactive).

For the compound `Cc1ccc(/C=C/C(=O)O)cc1S(=O)(=O)N1CCc2ccccc21`, the inhibition was -1.47% (inactive).

Turning to `C/C(=N\NC(=O)c1sccc1C)c1cccnc1`, the inhibition was -1.12% (inactive).

With `CCN1CC(CN(C)Cc2nc(COc3ccccc3)no2)CC1=O` (stereo unspecified), the inhibition is 2.85% (inactive).

`C[C@@H](NCCc1ccc(O)cc1)[C@@H](O)c1ccc(O)cc1`: the inhibition was -1.64% (inactive).

For the compound `C[C@H](NCCc1ccc(O)cc1)[C@H](O)c1ccc(O)cc1`, the inhibition was 1.5% (inactive).

With `CCCCNC(=O)c1c(CSc2ccc(Cl)cc2)noc1C(=O)NCc1ccccc1`, the inhibition was 8.53% (inactive).

With `CC(C)(C)c1[nH]nc2c1C(Cc1ccccc1)C(C#N)=C(N)O2` (stereo unspecified), the inhibition is -0.95% (inactive).

As for `COc1ccccc1Nc1ccc(C(=O)NC2CCCCC2)cn1`, the inhibition is -2.47% (inactive).

`C/C(=N\NC(=O)COc1ccc(C)cc1[N+](=O)[O-])c1cccs1`: the inhibition is 2.03% (inactive).

With `C/C(CC(=O)NC(C)(C)C)=N\NC(=O)COc1ccc(C)cc1Br`, the inhibition was 2.95% (inactive).

On to `Cc1ccsc1C(=O)OCC(=O)NCc1ccccc1`, for which the inhibition is -4.47% (inactive).

Regarding `COc1cccc(/C=C2\SC(=S)N(CCCC(=O)NC3=NCCS3)C2=O)c1`, the inhibition is 2.44% (inactive).

For the compound `Cc1cc(C=C2C(=O)N(C)C(=S)N(C)C2=O)c(C)n1C1CCCCC1`, the inhibition was -5.32% (inactive).

With `Cc1cc(C=C2C(=O)N(C)C(=S)N(C)C2=O)c(C)n1C1CCCC1`, the inhibition is 64.7% (inactive).
